Assay results published in PubChem BioAssay (Tox21).
Results filed as inconclusive are left out. Entries that show only a call come without a potency. Active and inactive are the calls of the source. Calls follow the shape of the dose curve; as a rule, active = well fitted cell-killing curve with a large enough effect in the repeat runs; inconclusive = weak or mixed curves, or effect the other way; inactive = flat fitted curve, though single readings scatter.

Experiments:
[1] = cAMP Responsive Elements (CRE) small molecule antagonists, cell-based qHTS assay: qHTS cell viability counter screen (AID 2060913); conditions: CRE-bla HEK293T viability, CellTiter-Glo luminescence, 5 h; series mostly up to 92.4 µM; also: nearly all actives have a fitted effect of over 40% in size
In short: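 Steps: cells plated and held 18 hrs at 37 C/5% CO2; compounds and NKH477 (0.25 uM final) added; 3 hrs incubation; reporter substrate read; CellTiter-Glo added to measure cytotoxicity by luminescence.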

[2] = cAMP Responsive Elements (CRE) small molecule agonists, cell-based qHTS assay: qHTS cell viability counter screen (AID 2060914); conditions: CRE-bla HEK293T viability, CellTiter-Glo luminescence, 5 h; series mostly up to 92.4 µM;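 also: viability read after 3 h of compound exposure; nearly all actives have a fitted effect of over 50% in size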
In short: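 HEK 293T CRE-bla; DMEM + 10% dialyzed FBS, 25 mM HEPES; 18 h pre-incubation; compound 3 h, 37 °C/5% CO2; CellTiter-Glo added after reporter read; luminescence after 30 min RT.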
Potency is read from the fitted curve at half-maximal effect.

Row | Structure (SMILES) | Potency [1] | Potency [2]
1 | CC(=NC#N)N(C)Cc1ccc(Cl)nc1 | inactive | inactive
2 | O=C(O)C(Br)Br | inactive | inactive
3 | NC(=S)C(N)=S | inactive | inactive
4 | O=C1OC(=O)C2C1C1(Cl)C(Cl)=C(Cl)C2(Cl)C1(Cl)Cl (centres undefined) | inactive | inactive
5 | Oc1ccc(-c2ccccc2)cc1 | inactive | inactive
6 | CCN(CC)CCOC(=O)C(C)(c1ccccc1)c1ccccc1 | inactive | inactive
7 | Cc1ccccc1OP(=O)(Oc1ccccc1C)Oc1ccccc1C | inactive | inactive
8 | CCOc1ccc(N)cc1 | inactive | inactive
9 | N#Cc1sc2c(=O)c3ccccc3c(=O)c=2sc1C#N | 61.1 µM (active) | 54.5 µM (active)
10 | [CH3][Hg][Cl] | inactive | inactive
11 | CCC[CH2][Sn]([Cl])([Cl])[Cl] | inactive | inactive
12 | Cc1cccc([N+](=O)[O-])c1 | inactive | inactive
13 | ClCC(Br)CBr (centres undefined) | inactive | inactive
14 | C[N+]1(CCC(C(N)=O)(c2ccccc2)c2ccccc2)CCCCC1 | inactive | inactive
15 | ClCC(Cl)(Cl)Cl | inactive | inactive
16 | C[C@H]1[C@H](c2ccc(Cl)cc2)SC(=O)N1C(=O)NC1CCCCC1 | inactive | inactive
17 | CCCC(C)C1(CC)C(=O)N=C(S)NC1=O (centres undefined) | inactive | inactive
18 | O=C1C(Cl)=C(Cl)C(=O)c2ccccc21 | inactive | inactive
19 | CCOP(OCC)OCC | inactive | inactive
20 | CCOP(=S)(OCC)Oc1ccc(S(C)=O)cc1 (centres undefined) | inactive | inactive
21 | CC(C)(C)c1cc(O)ccc1O | inactive | inactive
22 | N#CC(Br)Br | inactive | inactive
